Results filed as inconclusive are left out. Active and inactive are the calls of the source. Calls come from the whole dose curve.
Biological target: Vitamin D3 receptor (Homo sapiens) (UniProt P11473)
Experiment: qHTS assay for small molecule antagonists of vitamin D receptor signaling (AID 588541);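 note: receptor activated by calcitriol during compound treatment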
Details: HEK293T VDR-UAS-bla, beta-lactamase ratio, antagonist mode; series mostly up to 76.7 µM; activity change, negative = inhibition: at the top concentration
Text: NIH Chemical Genomics Center [NCGC]
U.S. Environmental Protection Agency [EPA]
National Institutes of Environmental Health Sciences [NIEHS]
National Toxicology Program [NTP]
The Vitamin D receptor (VDR) is a member of nuclear hormone receptor superfamily and it plays a critical role in calcium homeostasis and bone metabolism. It plays a role in inducing cell differentiation, inhibiting cell growth and in thrombogenicity. So, VDR that mediates these effects represents a pharmacological target in prevention and treatment of hyperproliferative malignancies, such as cancer and psoriasis, cardiovascular, immunological, inflammatory and renal diseases etc.
NCGC Assay Protocol Summary
Using a beta-lactamase reporter-gene under control of Vitamin D receptor (VDR) response element, a cell-based assay [GeneBLAzer (VDR -UAS-bla assay developed by Invitrogen] was used to measure VDR ligands signaling. GeneBLAzer VDR -UAS-bla HEK293T cells were used with assay medium containing 2% charcoal-stripped FBS. The assay was performed in clear bottom black Greiner 1536-well plates. Library compounds were measured for their ability to inhibit the reporter gene activity. Compounds were screened in a titration series in 1536-well format. The fluorescence intensity (405 nm excitation, 460/530 nm emission) was measured using an EnVision plate reader. Data was normalized relative to 1-alpha,25-Dihydroxy vitaminD3 control (50 nM, 100%) and DMSO only wells (basal, 0%). Concentration-response titration points for each compound were fitted to the Hill equation yielding concentrations of half-maximal inhibition (IC50) and maximal response (efficacy) values.
qHTS protocol for VDR beta-lactamase assay in antagonist mode
[Step] [Parameter] [Value] [Description]
1. Reagent; 5 uL; 2000 cells/well
2. Incubation; 37 C for 5 hrs
4. Controls (DMSO); 23 nL,
5. Agonist (Stimulator); 1uL; 1-alpha,25-Dihydroxy vitaminD3 at 50 nM and 3 nM final concentrations
6. Incubation; 37 C for 16 hrs
7. Detection reagent; 1 uL of CCF4-dye
8. Incubation; RT for 2 hrs
9. Detection; Fluorescence; Envision plate reader
% is set by controls: 0 for no effect and ±100 for the full control effect.

Chain of Vitamin D3 receptor (Homo sapiens) (P11473 whole entry, looked up): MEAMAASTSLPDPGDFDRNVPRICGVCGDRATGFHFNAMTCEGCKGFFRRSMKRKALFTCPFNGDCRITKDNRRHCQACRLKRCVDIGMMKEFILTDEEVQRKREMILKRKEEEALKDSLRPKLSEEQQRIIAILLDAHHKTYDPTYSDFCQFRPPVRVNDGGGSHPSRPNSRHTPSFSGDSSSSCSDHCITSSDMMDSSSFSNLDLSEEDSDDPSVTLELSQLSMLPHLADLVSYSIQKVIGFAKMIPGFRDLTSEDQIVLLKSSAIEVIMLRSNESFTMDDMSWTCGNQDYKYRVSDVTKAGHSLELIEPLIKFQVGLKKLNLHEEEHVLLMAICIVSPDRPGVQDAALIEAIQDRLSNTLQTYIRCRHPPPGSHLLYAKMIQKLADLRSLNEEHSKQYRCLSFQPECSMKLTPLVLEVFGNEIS

Compound	activity change, negative = inhibition	outcome
CC(C)(C)NC(=O)[C@@H]1C[C@@H]2CCCC[C@@H]2CN1C[C@@H](O)[C@H](Cc1ccccc1)NC(=O)[C@H](CC(N)=O)NC(=O)c1ccc2ccccc2n1	-34.1% (inactive)	–
CC1=C(/C=C/C(C)=C/C=C/C(C)=C/CO)C(C)(C)CCC1	6.53% (inactive)	–
Cc1ccccc1	–	inactive
CC1=CCC(C(C)(C)O)CC1 (centres undefined)	-3.91% (inactive)	–
O=CCCCC=O	-2.27% (inactive)	–
CCCCC/C=C\C/C=C\CCCCCCCC(=O)O	-0.71% (inactive)	–
CC(O)CO (centres undefined)	–	inactive
O=C(O)CCC(=O)C(=O)O	-3.03% (inactive)	–
CC(C)=O	6.83% (inactive)	–
Nc1ccn([C@H]2CS[C@@H](CO)O2)c(=O)n1	2.09% (inactive)	–
CC1(C)C(C=C(Cl)Cl)C1C(=O)OCc1cccc(Oc2ccccc2)c1 (centres undefined)	–	inactive
CCCCCCCC(=O)O	–	inactive
CCOC(C)=O	-4.38% (inactive)	–
C[C@H]1C[C@H]2[C@@H]3CCC4=CC(=O)C=C[C@]4(C)[C@@]3(F)[C@@H](O)C[C@]2(C)[C@@]1(O)C(=O)CO	4.98% (inactive)	–

From PubChem BioAssay (NCATS)
